# High-throughput results (PubChem)
# This is a sample that favours compounds with a hit; in the whole collection about 12% have one here.
# JMJD2A Tudor = inhibitors of human JMJD2A Tudor domain. 390,000 tested, 4.4% active. O75164. Potency, µM (top dose mostly 114 µM), for inactives: at the top dose activity change, negative = inhibition, usual class: inhibitors. AlphaScreen JMJD2A-Tudor / H3K4me3 peptide binding. AID 504339; also: % is scaled to controls: 0 for no effect and ±100 for the full control effect; nearly all actives have a fitted effect of over 50% in size
# G9a inh = G9a (human) methyltransferase inhibition; Q96KQ7; Potency, µM (titrated, usually from 102 µM), for the others: top-dose activity, negative = inhibition, actives largely listed as inhibitors; G9a H3K9 monomethylation, AlphaScreen, 2 h; 350,000 tested, 8.8% active; also: % is scaled to controls: 0 for no effect and ±100 for the full control effect; nearly all actives have a fitted effect of over 75% in size
#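 Step 1: enzyme (final 20 nM) with compound, 15 min RT. Step 2: substrate peptide 500 nM and SAM 20 uM, 2 h RT. Step 3: anti-H3K9me1 antibody and AlphaScreen beads, 10 min, then plate read.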
# PLK1 PBD block = PLK1 (human) polo-box domain binding inhibition. P53350. Plk1 PBD binding of FITC phosphopeptide, fluorescence polarization. Potency, µM, inactives show max response, negative = inhibition, hits mostly inhibitors. 360,000 tested, 2.8% active. AID 720504; also: series mostly up to about 57 µM; % is scaled to controls: 0 for no effect and ±100 for the full control effect; nearly all actives have a fitted effect of over 65% in size
# BAZ2B block = inhibitors of human BAZ2B bromodomain. Q9UIF8. AlphaScreen BAZ2B-H3K14Ac peptide displacement. Potency, µM (series often up to 114 µM), without a hit: top-dose activity change, negative = inhibition, usual class: inhibitors. 360,000 tested, 4.4% active; also: % is scaled to controls: 0 for no effect and ±100 for the full control effect; nearly all actives have a fitted effect of over 60% in size
# Target sequence (Q9UIF8 whole entry, looked up): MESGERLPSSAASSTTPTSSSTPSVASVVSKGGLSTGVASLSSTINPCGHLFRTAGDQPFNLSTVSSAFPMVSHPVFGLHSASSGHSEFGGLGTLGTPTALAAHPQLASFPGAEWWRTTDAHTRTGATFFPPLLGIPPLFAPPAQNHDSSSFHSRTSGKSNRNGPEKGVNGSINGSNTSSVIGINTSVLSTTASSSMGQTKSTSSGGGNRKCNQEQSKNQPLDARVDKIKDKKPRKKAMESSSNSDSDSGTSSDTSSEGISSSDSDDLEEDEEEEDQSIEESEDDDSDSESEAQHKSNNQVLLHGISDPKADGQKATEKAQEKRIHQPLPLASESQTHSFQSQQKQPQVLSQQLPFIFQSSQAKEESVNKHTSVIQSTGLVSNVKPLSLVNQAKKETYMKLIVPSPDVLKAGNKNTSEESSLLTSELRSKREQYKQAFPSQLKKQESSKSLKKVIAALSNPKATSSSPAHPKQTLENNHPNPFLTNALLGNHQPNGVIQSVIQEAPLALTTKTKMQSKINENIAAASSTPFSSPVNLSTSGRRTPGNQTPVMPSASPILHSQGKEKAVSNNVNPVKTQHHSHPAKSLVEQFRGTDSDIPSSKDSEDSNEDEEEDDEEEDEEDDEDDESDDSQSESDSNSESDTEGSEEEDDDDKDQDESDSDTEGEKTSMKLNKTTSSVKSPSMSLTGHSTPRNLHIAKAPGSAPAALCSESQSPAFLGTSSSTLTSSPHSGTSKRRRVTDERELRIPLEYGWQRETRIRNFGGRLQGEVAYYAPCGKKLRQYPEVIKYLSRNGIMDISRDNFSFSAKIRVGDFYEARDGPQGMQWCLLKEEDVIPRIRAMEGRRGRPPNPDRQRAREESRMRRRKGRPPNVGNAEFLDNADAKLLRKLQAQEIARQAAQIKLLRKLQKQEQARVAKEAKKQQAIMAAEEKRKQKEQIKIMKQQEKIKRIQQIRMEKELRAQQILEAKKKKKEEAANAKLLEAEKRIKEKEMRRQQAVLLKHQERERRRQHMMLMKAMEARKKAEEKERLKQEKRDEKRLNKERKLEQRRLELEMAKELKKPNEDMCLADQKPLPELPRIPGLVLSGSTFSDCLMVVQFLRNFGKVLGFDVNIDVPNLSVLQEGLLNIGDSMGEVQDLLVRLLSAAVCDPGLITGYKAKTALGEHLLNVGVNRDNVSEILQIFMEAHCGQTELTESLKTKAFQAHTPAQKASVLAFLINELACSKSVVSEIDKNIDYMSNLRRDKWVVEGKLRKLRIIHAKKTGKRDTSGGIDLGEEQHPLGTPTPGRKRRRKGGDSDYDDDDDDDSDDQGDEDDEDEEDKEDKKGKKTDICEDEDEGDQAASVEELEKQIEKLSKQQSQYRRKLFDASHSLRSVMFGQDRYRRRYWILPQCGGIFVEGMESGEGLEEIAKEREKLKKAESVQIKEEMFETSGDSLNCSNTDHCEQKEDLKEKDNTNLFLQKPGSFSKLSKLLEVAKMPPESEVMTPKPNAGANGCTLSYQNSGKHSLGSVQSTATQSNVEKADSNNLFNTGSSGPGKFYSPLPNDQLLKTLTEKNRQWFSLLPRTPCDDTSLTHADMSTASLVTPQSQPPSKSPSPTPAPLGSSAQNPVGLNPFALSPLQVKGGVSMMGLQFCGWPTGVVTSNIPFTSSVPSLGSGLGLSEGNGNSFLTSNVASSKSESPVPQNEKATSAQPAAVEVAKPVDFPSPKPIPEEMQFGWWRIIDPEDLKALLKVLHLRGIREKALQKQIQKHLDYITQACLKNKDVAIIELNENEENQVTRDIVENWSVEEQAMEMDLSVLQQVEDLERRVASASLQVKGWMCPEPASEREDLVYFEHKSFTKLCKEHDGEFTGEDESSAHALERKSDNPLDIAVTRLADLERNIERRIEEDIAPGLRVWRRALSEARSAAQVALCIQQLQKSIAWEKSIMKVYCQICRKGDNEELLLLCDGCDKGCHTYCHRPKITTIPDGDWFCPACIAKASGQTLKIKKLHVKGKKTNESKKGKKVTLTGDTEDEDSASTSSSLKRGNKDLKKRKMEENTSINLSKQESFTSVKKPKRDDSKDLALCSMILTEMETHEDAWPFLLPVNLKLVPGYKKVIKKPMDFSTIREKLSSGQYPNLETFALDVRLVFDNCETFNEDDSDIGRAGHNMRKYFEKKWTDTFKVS
#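 Inhibition is scored as reduced AlphaScreen emission. The BAZ2B/b-H3(5-23)K14Ac complex (50 nM each) in PBS pH 7.4, 0.01% Tween-20 meets compound (up to 110 uM) for 30 min at RT before bead addition.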
# Sfp PPTase inh = inhibitors of Bacillus subtilis Sfp phosphopantetheinyl transferase | AID 1490 | Q9F4F7 | Potency, µM, without a hit: largest response in the series, negative = inhibition, hits mostly inhibitors | 310,000 tested, 3.5% active | Biochemical Sfp PPTase activity, qHTS;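 also: the enzyme is Sfp with the accession as filed and its product quenches rhodamine fluorescence; 0% = enzyme reaction without inhibitor and -100% = no enzyme wells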
#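 Compounds were incubated with enzyme (final 15 nM) for 15 min at room temperature before substrate addition started the reaction. Fluorescence at 525 nm excitation, 598 nm emission was recorded immediately and after 30 minutes.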
# HP1b chromo inh = HP1-beta chromodomain-methylated histone interaction inhibition; AlphaScreen HP1-beta / biotin-H3K9me3 peptide binding; Potency, µM (series often up to 114 µM), for the others: at the top dose activity change, negative = inhibition, hits mostly inhibitors; P83916; AID 540317; 390,000 tested, 0.56% active; also: nearly all actives have a fitted effect of over 70% in size
#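 Compound inhibition of the preformed complex between 50 nM HP1-beta and 50 nM biotinylated H3K9me3 peptide was read by AlphaScreen. Buffer was PBS pH 7.4 with 0.01% Tween-20. Incubations ran 30 min at room temperature, with 10 ug/mL donor/acceptor beads.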
# The depositor's hits bear a star; ? = inconclusive; · = not tested or not shown; ! = a repeat was not active; [ ] = another dose, or the depositor's remark. Calls follow the shape of the dose curve; as a rule, active = well fitted curve in the direction sought with a large enough effect; inconclusive = small, poorly fitted or top-dose-only effect, or another doubt; inactive = no such curve, though single readings can be large; an effect the other way counts as inactive or inconclusive. Potency is read from the fitted curve at half-maximal effect.
SMILES,JMJD2A Tudor,G9a inh,PLK1 PBD block,BAZ2B block,Sfp PPTase inh,HP1b chromo inh
COc1ccc(/C=N\NS(=O)(=O)c2ccc(C)cc2)cc1COc1ccccc1[N+](=O)[O-],-24%,-46%[59 µM],-3%,-5%,27%,16%
CC(=O)c1ccc(NS(=O)(=O)c2ccc(N/C=C/C(=O)c3ccc(F)cc3)cc2)cc1,?,-31%[12.7 µM],17µM*,-25%,15%,2%
CCOC(=O)N1CCc2c(sc3c2c(=O)n(Cc2ccccc2)c(=O)n3CC(=O)Nc2ccc(C)cc2C)C1,-5%,17%[59 µM],·,-35%,·,34%
CC1(C)O[C@H]2[C@@H](O1)[C@@H](C(=O)Nc1ccccc1O)O[C@@H]1OC(C)(C)O[C@@H]12,1%,1µM*,·,2%,·,44%
Cc1c(/C(O)=C2/C(=O)C(=O)N(Cc3cccnc3)C2c2ccccn2)cnn1-c1ccccc1 (centres undefined),?,32µM*,-12%,50µM*,1%,7%
O=C1c2oc3ccc(Cl)cc3c(=O)c2C(c2ccco2)N1CCN1CCOCC1 (centres undefined),-25%,11µM*,-7%,-36%,1%,10%
CN(CC(=O)Nc1ccc(F)c(F)c1F)C(=O)c1n[nH]c(=O)c2ccccc12,-11%,·,-2%,·,·,33%
COc1cc(Br)c(CN2C(=O)NC3(CCCCCC3)C2=O)cc1OC,-1%,45µM*,-12%,-7%,9%,11%
CC(C)N(Cc1ccccc1)C(=O)c1nc(-c2ccc(Cl)cc2)n2c1CCCCC2,45µM*,?,·,35µM*,·,-15%
CCN1CCCC1CNC(=O)c1ccc2c(c1)NC(=O)/C(=C\c1ccc(OC)c(OC)c1)S2 (centres undefined),28µM*,-9%[0.0925 µM],-14%,25µM*,-12%,-17%[57 µM]
CC1Cc2ccccc2N1S(=O)(=O)c1cccc(C(=O)N2CC(=O)Nc3ccccc32)c1 (centres undefined),-27%,71µM*,-12%,-1%,0%,16%
Cc1c(/C=C(\C#N)C(=O)NCc2ccccc2)cc(C#N)n1C,-13%,15%,-8%,7%,18%,8%
O=C(O)CCC(=O)NNc1ncnc2ccccc12,-5%,-128%[59 µM],-8%,?,56µM*,26%
CCn1c(-c2ccc(C(C)(C)C)cc2)n[nH]c1=S,45µM*,0.56µM*,-14%,3%,-29%,-4%
COc1ccccc1CNC(=O)C1CCCC1,-5%,2%,0%,-16%,12%,11%
COc1cc(/C=C/C(=O)NC2CCCCC2)cc(OC)c1OC,5%[57.1 µM],9%,27µM*,0%,11%,-8%
O=C1/C(=C/c2ccccc2)CCC1C1CCCC1 (centres undefined),17%,12%[59 µM],-18%,-4%,-2%,54%
Cc1ccc(NC(=O)COC(=O)COc2cccc3c2OC(C)(C)C3)c(C)c1,-7%,22%[2.33 µM],-2%,9%,·,30%
CC(=O)c1cccc(NC(=O)C2C3C=CC(C3=C(c3ccccc3)c3ccccc3)C2C(=O)O)c1 (centres undefined),?,50µM*,34µM*,?,14%,6%
COc1ccc(N2CCN(C(=O)CC34CC5CC(CC(C5)C3)C4)CC2)c([N+](=O)[O-])c1,28µM*,?,-4%,35µM*,?,?
COc1ccc(CNc2nc(NCc3ccc(OC)cc3)c3ncn(C4CCCCC4)c3n2)cc1,·,·,·,·,1%,·
O=C(CNC(=O)c1cccs1)NCCN1CCC(Cc2ccccc2)CC1,·,12%[59 µM],·,8%,-2%,·
O=C(c1cc(Br)c(Br)s1)N1CCOCC1,-8%,1%[12.7 µM],-7%,7%,·,22%
CCOc1ccc(Oc2c(C)oc3cc(O)ccc3c2=O)cc1,-7%,9%[0.501 µM],-1%,0%,8%,48%
O=c1cc(CN2CCN(S(=O)(=O)c3ccccc3[N+](=O)[O-])CC2)nc2sccn12,-7%,40µM*,-7%,·,4%,45%
SMILES,JMJD2A Tudor,G9a inh,PLK1 PBD block,BAZ2B block,Sfp PPTase inh,HP1b chromo inh
C=CC[n+]1c(C)csc1Nc1ccc(C)cc1,?,50µM*,-18%,32µM*,26%,?
Cc1ccc(S(=O)(=O)N/N=C\c2cccnc2)cc1,-10%,18%[0.501 µM],-11%,-22%[57.1 µM],-21%,22%
O=C(Nc1ccccc1N1CCCC1)c1ccco1,-36%,50µM*,-14%,-27%,5%,7%
COc1ccc(N/C(=C(/C(Cl)=C(Cl)Cl)[N+](=O)[O-])n2nnc3ccccc32)cc1OC,·,14µM*,·,56µM*,20µM*,·
CCC(=O)NNc1ncnc2ccccc12,-12%,7%[59 µM],?,-3%,10%,14%
Cc1ccc(N=C2C(=S)N(c3ccc(C)cc3)C(=N)N2/N=C/c2ccc(Cl)cc2)cc1,?,?,?,?,40µM*,3.5µM*
O=C(CSc1nncs1)NNC(=O)c1ccco1,-15%,-8%[12.7 µM],-5%,-6%,·,34%
CCOC(=O)C1CCCN(CCC(=O)Nc2ccc(OC)cc2OC)C1 (centres undefined),2%,2%[59 µM],·,-1%,·,22%
CC(=O)Nc1ccc(NC(=O)C2CC(=O)N(Cc3ccccc3)C2)cc1 (centres undefined),-3%,31%[59 µM],1%,-11%,16%,33%
Cc1cccc(NC(=O)c2c(NC(=O)c3cccs3)sc3c2CCC(C)C3)c1 (centres undefined),13%,70%[59 µM],·,29%,·,64%
CCS(=O)(=O)c1ncc(Cl)c(C(=O)NCc2ccccc2)n1,-14%,?,·,-8%,·,46%
CC(C)(C)c1cc(CN2CCN(CCO)CC2)cc(C(C)(C)C)c1O,-19%,?,21µM*,?,?,25%
Cc1ccc(OC(=O)CN2C(=O)c3ccccc3C2=O)cc1C,-6%,21%,-4%,16%,5%,16%
COc1cc(C(=O)NNC(=O)c2cc(C)[nH]n2)cc(OC)c1OC,?,13µM*,-21%,-36%,-14%,-25%
COc1ccc(NC2CCCN(C(=O)CCC(=O)c3ccc(F)cc3)C2)cc1 (centres undefined),?,·,-3%,40µM*,10%,-34%
COc1ccc(OC)c(CNC(=O)c2cc(=O)[nH]c3ccc(S(=O)(=O)N4CCCCC4C)cc23)c1 (centres undefined),?,1%[59 µM],·,-18%,·,10%
CN(C)c1ccc(/C=N/NC(=O)C(=O)N2CCCCCC2)cc1,-20%,?,-6%,-24%,17%,-9%
Nc1nc(-c2ccccc2)cs1,-26%,?,?,-3%,-3%,?
Cc1ccc(C(=O)Nc2ccccc2C(=O)O)cc1NC(=O)COc1c(C)cccc1C,-7%,25%[12.7 µM],-14%,79µM*,-2%,31%
O=C(NCC(c1ccco1)N1CCCC1)c1cccc(S(=O)(=O)N2CCc3ccccc32)c1 (centres undefined),·,·,-12%,·,·,·
